The results in this text go back to PubChem BioAssay (NCI).

Molecules are shown by their SMILES. This is part of a sample that, as a whole, favours compounds with a hit. Of some 83,000 tested, about 20% had one in any assay.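 Plates (96-well) were seeded with cells, treated with compound at one concentration, and incubated for 48 hours before percent growth was determined.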 Unmarked numbers belong to inactive results. Calls of active or inactive are those of the source. The calls were made as follows: active = growth percent below 10; inactive = the rest.

Among the test systems are DU-145 prostate; K-562 leukemia; MALME-3M melanoma; MDA-MB-231 breast; RXF 393 renal; SF-268 CNS; SF-295 CNS; SF-539 CNS; UACC-257 melanoma; M14 melanoma; HCT-15 colon; HT29 colon; SNB-75 CNS; SNB-19 CNS; U251 CNS; PC-3 prostate; SK-MEL-5 melanoma; LOX IMVI melanoma; SK-MEL-28 melanoma; UACC-62 melanoma.
Holding throughout (assay): NCI-60 one-dose screen, 48 h (100 = growth as untreated, 0 = no growth, -100 = all killed)
Details in all cases: 10 µM unless noted

In the case of `CC(Nc1ncnc2ccc(-c3cnc(N)nc3)cc12)c1ccccc1` (configuration not stated), the growth was 25.1% in the assay on DU-145 prostate; 44.5% in the assay with K-562 leukemia; 28.9% in the assay on MALME-3M melanoma; 25.4% in the assay on MDA-MB-231 breast; -2.14% (active) in the assay with RXF 393 renal; 40.9% with SF-268 CNS. Also, the growth with SF-295 CNS is 29.6%; with SF-539 CNS it was 23.4%; in the assay with UACC-257 melanoma it was 77.2%; in the assay on M14 melanoma, 48.3%; with HCT-15 colon, 22.4%; with HT29 colon, 43.1%. In addition, the growth is 31.1% in the assay on SNB-75 CNS; 40% in the assay on SNB-19 CNS; 47% in the assay with U251 CNS; 29.7% in the assay with PC-3 prostate; 26.4% with SK-MEL-5 melanoma; 23.8% in the assay on LOX IMVI melanoma. In addition, the growth in the assay with SK-MEL-28 melanoma was 50.2%.

Consider `COc1ccc(C2CC(c3cccc(OCCCCOc4cccc(C5=NOC(c6ccc(OC)cc6)C5)c4)c3)=NO2)cc1` (configuration not stated), for which the growth is 104% in the assay on DU-145 prostate; 45.1% with K-562 leukemia; 110% in the assay with MALME-3M melanoma; 99.9% with MDA-MB-231 breast; 114% with RXF 393 renal; 108% in the assay with SF-268 CNS. Besides, the growth is 101% with SF-295 CNS; 111% in the assay on SF-539 CNS; 96.9% in the assay with UACC-257 melanoma; 90.5% with M14 melanoma; 77.3% in the assay on HCT-15 colon; 69.8% with HT29 colon. Further, the growth with SNB-75 CNS is 101%; with SNB-19 CNS it was 92%; in the assay on U251 CNS it was 77.3%; in the assay on PC-3 prostate, 99.8%; in the assay on SK-MEL-5 melanoma, 97.5%; in the assay with UACC-62 melanoma it was 68.8%. For the same molecule, the growth with SK-MEL-28 melanoma is 102%.

With `CCNC(=O)Oc1ccc(/C(=C(/C)c2ccc(OC)cc2)c2ccc(OCCN3CCCCCC3)cc2)cc1`, the growth with DU-145 prostate was 76%; in the assay with K-562 leukemia, 2.3% (active); with MALME-3M melanoma, -3.44% (active); in the assay on MDA-MB-231 breast it was 46.8%; in the assay with RXF 393 renal, 12.3%; in the assay with SF-268 CNS, 64%. For the same molecule, the growth in the assay with SF-295 CNS is -20.9% (active); with SF-539 CNS, 18.4%; in the assay on UACC-257 melanoma, -32.4% (active); with M14 melanoma it was -73.3% (active); in the assay on HCT-15 colon, -25.8% (active); in the assay with HT29 colon it was 10.5%. Also, the growth in the assay on SNB-75 CNS was 59.4%; in the assay on SNB-19 CNS, 61%; in the assay on U251 CNS it was 38.8%; in the assay on PC-3 prostate it was 31.3%; in the assay on SK-MEL-5 melanoma, 78.5%; with LOX IMVI melanoma, -6.62% (active). Further, in the assay on SK-MEL-28 melanoma, the growth was 19.8%.

On to `CCc1cc(O)ccc1Nc1cc(-c2ccc(-n3cccn3)cc2)[nH]n1`, for which the growth in the assay on DU-145 prostate is 71.5%; in the assay with K-562 leukemia, 18.9%; with MALME-3M melanoma it was 110%; in the assay on MDA-MB-231 breast, 92.9%; in the assay with RXF 393 renal, 108%; in the assay on SF-268 CNS, 66%. Besides, the growth was 36.5% with SF-295 CNS; 79.4% with SF-539 CNS; 70% in the assay with UACC-257 melanoma; 47.4% in the assay on M14 melanoma; 33.6% with HCT-15 colon; 77.4% in the assay on HT29 colon. Also, the growth in the assay with SNB-75 CNS is 117%; in the assay with SNB-19 CNS it was 69%; in the assay with U251 CNS, 82.5%; with PC-3 prostate it was 60.9%; in the assay on SK-MEL-5 melanoma it was 49.2%; in the assay on LOX IMVI melanoma, 26.1%. Moreover, the growth in the assay with SK-MEL-28 melanoma is 80.8%.

On to `CCOC(=O)Nc1ccc2c(ccn2C(=O)c2cccc(F)c2)c1`, for which the growth in the assay on DU-145 prostate was 29.5%; with K-562 leukemia, 14.2%; in the assay with MALME-3M melanoma, 61.7%; in the assay on MDA-MB-231 breast, 52.8%; with RXF 393 renal, 19.3%; in the assay on SF-268 CNS it was 65.8%. Further, the growth in the assay on SF-295 CNS is 19.6%; in the assay with SF-539 CNS, 0.0722% (active); in the assay on UACC-257 melanoma, 74.4%; with M14 melanoma, 25.3%; in the assay with HCT-15 colon, 29%; in the assay on HT29 colon, 1.15% (active). Also, the growth with SNB-75 CNS is 13.2%; with SNB-19 CNS, 27.8%; in the assay with U251 CNS, 25.7%; in the assay on PC-3 prostate it was 42%; with SK-MEL-5 melanoma it was 27.7%; in the assay with LOX IMVI melanoma, 49.4%. For the same molecule, the growth in the assay on SK-MEL-28 melanoma is 61.5%.

For `CN1CCN(c2ccc(Nc3nc(NCCCNS(=O)(=O)c4ccccc4)c4sccc4n3)cc2)CC1`, the growth in the assay on DU-145 prostate was 56.4%; with K-562 leukemia, 16.7%; in the assay with MALME-3M melanoma it was -42.8% (active); with MDA-MB-231 breast, 38.1%; in the assay with RXF 393 renal, -29.8% (active); in the assay on SF-268 CNS it was 64.2%. For the same molecule, the growth in the assay with SF-295 CNS was 38.4%; in the assay with SF-539 CNS it was -71.4% (active); in the assay on UACC-257 melanoma it was -15.6% (active); in the assay on M14 melanoma, -9.06% (active); in the assay with HCT-15 colon, 27.2%; in the assay on HT29 colon it was -26.7% (active). The growth with SNB-75 CNS is 89.3%; with SNB-19 CNS, 56.6%; in the assay with U251 CNS, 13.2%; in the assay with PC-3 prostate, 68.9%; in the assay on SK-MEL-5 melanoma, 24.9%; with LOX IMVI melanoma, -22.2% (active). The growth in the assay on SK-MEL-28 melanoma is -24.3% (active).

Take `COc1cc(/C=N\NC(=O)c2ccc3nc(-c4ccc(Br)cc4)[nH]c3c2)cc(OC)c1OC`: the growth in the assay on DU-145 prostate was 65.6%; with K-562 leukemia, 22.5%; in the assay on MALME-3M melanoma it was 23.4%; in the assay on MDA-MB-231 breast, 101%; in the assay on RXF 393 renal, 9.72% (active); in the assay on SF-268 CNS it was 51.7%. Also, the growth in the assay with SF-295 CNS was 32.5%; in the assay on SF-539 CNS, 32.6%; with UACC-257 melanoma it was 33.1%; in the assay on M14 melanoma it was 38.3%; in the assay on HCT-15 colon, 79.4%; with HT29 colon it was 25.3%. The growth with SNB-75 CNS is 57.1%; in the assay with SNB-19 CNS it was 59.3%; in the assay with U251 CNS it was 45.1%; with PC-3 prostate, 46.2%; with SK-MEL-5 melanoma, 27.5%; in the assay with UACC-62 melanoma, 28.1%. Further, the growth in the assay on SK-MEL-28 melanoma was 30.2%.

Regarding `Cn1cc(-c2nnc(N)nc2-c2c[nH]c3ccc(F)cc23)c2cc(Br)ccc21`, the growth was 37.8% in the assay with DU-145 prostate; 6.36% (active) in the assay on K-562 leukemia; 41.7% in the assay on MALME-3M melanoma; 47.3% in the assay on MDA-MB-231 breast; -12.7% (active) with RXF 393 renal; 39.7% in the assay with SF-268 CNS. The growth in the assay on SF-295 CNS is 9.61% (active); with SF-539 CNS, 7.43% (active); in the assay with UACC-257 melanoma, 50.9%; in the assay with M14 melanoma it was -6.09% (active); in the assay on HCT-15 colon, 16.9%; in the assay with HT29 colon, 3.17% (active). In addition, the growth in the assay with SNB-75 CNS is 0.251% (active); with SNB-19 CNS, 25.6%; in the assay on U251 CNS it was 17.5%; in the assay with PC-3 prostate, 22.6%; in the assay with SK-MEL-5 melanoma, 4.51% (active); in the assay with UACC-62 melanoma, 30.3%. Also, in the assay with SK-MEL-28 melanoma, the growth is 60.4%.
